The list is not random: actives were taken first. Their share in the collection is about 1.2%.
gsp ag: activates gsp, the McCune-Albright syndrome mutation; hit rate 0.13% among 340,000; gsp mutant cells, cAMP HTRF, 30 min; AID 624287; Potency, µM (titrated, usually from 76.9 µM), without a hit: at the top dose activation (cAMP increase), usual class: activators; active = well fitted activation curve with a large enough effect; inconclusive = small, poorly fitted or top-dose-only effect, or another doubt; inactive = no such curve, though single readings can be large or run the other way; cell line not stated here;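 note: phosphodiesterase inhibitor Ro 20-1724 added with compounds to block cAMP breakdown; potency is the fitted concentration of half-maximal effect; nearly all actives have a fitted effect of over 60% in size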
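Cells stably selected in G418 were plated at 2000/well, grown 16-24 hr, then given compounds in DMSO with the PDE inhibitor […] (300 uM solution added) for 30 min at 37C; cAMP was read by HTRF.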
CCT chaperon mod: modulators of cytosolic chaperonin (CCT/TRiC) activity | AID 651819 | activity change, % (test concentration not listed), hits read low | purified chaperonin ATPase assay, HTRF ADP detection, 30 min | hit rate 0.3% among 360,000; in the data active = activity change below about -30%; note: % is set by controls: 0 for no effect and ±100 for the full control effect
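TRiC (40 or 20 nM final, by batch activity) in 30 mM Tris pH 7.4, 100 mM KCl, 5 mM MgCl2, 1 mM DTT was treated with compound at 76 uM single dose, then 10 uM ATP, 30 min at 37 °C. ADP was read by HTRF Transcreener.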
gsp antag: gsp mutant antagonism; gsp-mutant cells, cAMP HTRF, 30 min; Potency, µM (highest dose often 76.9 µM), inactives show at the highest dose activity change, negative = inhibition, most hits filed as inhibitors; hit rate 0.4% among 340,000; calls by dose curve; cell line not stated here;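 note: intracellular cAMP measured with PDE inhibitor Ro 20-1724 present during compound exposure; potency is the fitted concentration of half-maximal effect; % is set by controls: 0 for no effect and ±100 for the full control effect; nearly all actives have a fitted effect of over 65% in size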
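Cells in G418 medium, seeded 16-24 h, 37C; buffer exchange to DPBS + 1 mM CaCl2, 0.5 mM MgCl2, 0.05% BSA; cpds in DMSO + […] (300 uM stock), 30 min 37C; HTRF cAMP detection.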
Mm-Cpn inhibitor: blocks the Methanococcus maripaludis chaperonin Mm-Cpn | purified Mm-Cpn ATPase, ADP Transcreener TR-FRET | hit rate 0.031% among 330,000 | Potency, µM (titrated, usually from 76.9 µM), inactives show at the highest dose activity, negative = inhibition, hits mostly inhibitors; note: potency is the fitted concentration of half-maximal effect; % is set by controls: 0 for no effect and ±100 for the full control effect; nearly all actives have a fitted effect of over 80% in size
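Reaction buffer contained 30 mM Tris pH 7.4, 100 mM KCl, 5 mM MgCl2 and 1 mM DTT. Mm-CPN (25 nM final) hydrolysed 10 uM ATP over 30 min at 37°C; ADP was read by HTRF.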
RXFP1 agonist: activates the human relaxin receptor RXFP1. hit rate 0.3% among 370,000. HEK293T-RXFP1 cAMP TR-FRET, 30 min; response scale: percent of porcine relaxin response, buffer zero. Q9HBX9. Potency, µM (doses to about 57.5 µM), for inactives: at the highest dose activation, actives largely listed as activators; note: potency is the fitted concentration of half-maximal effect; % is set by controls: 0 for no effect and ±100 for the full control effect; nearly all actives have a fitted effect of over 60% in size
Target sequence (Q9HBX9 whole entry, looked up): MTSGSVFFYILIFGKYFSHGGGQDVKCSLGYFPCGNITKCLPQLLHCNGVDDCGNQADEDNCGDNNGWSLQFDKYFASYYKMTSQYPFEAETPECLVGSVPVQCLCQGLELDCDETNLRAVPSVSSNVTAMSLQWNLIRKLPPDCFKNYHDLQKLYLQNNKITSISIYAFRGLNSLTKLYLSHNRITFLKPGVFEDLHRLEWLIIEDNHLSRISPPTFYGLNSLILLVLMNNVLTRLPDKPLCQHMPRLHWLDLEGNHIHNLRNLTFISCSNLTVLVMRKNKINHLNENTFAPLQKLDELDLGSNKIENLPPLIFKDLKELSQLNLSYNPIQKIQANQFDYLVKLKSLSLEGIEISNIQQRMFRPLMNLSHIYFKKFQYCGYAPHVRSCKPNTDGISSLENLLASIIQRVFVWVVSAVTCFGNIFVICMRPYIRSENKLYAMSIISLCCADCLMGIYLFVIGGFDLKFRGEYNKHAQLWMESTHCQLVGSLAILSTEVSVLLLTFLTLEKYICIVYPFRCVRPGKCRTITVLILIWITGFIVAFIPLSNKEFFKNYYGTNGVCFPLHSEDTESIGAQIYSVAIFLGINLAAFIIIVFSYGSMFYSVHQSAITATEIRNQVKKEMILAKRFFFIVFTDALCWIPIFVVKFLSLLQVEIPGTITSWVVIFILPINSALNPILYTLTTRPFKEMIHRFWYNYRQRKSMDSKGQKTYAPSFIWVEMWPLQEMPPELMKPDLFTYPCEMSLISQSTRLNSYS
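HEK293T cells stably expressing RXFP1 were pretreated with the PDE4 inhibitor Ro 20174, exposed to compounds for 30 min at 37C, lysed, and cAMP was read by TR-FRET. Data normalized to buffer (basal) and 29 nM porcine relaxin (100%).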
RXFP1 antagonist: blocks the human relaxin receptor RXFP1. Q9HBX9. HEK293-RXFP1, relaxin-stimulated cAMP HTRF, 30 min; active compounds read low. activity change, negative = inhibition, % at 57.5 µM. hit rate 0.59% among 350,000;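 active = activity change of -60% or lower, but not beyond a set lower limit; inconclusive = change between -60% and -40%, or beyond the set limit; inactive = change above -40%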; note: % is set by controls: 0 for no effect and ±100 for the full control effect
* hit, by the source's call; [ ] = remark or other dose. Unless noted, calls come from the whole dose curve; as a rule, active = well fitted curve in the direction sought with a large enough effect; inconclusive = small, poorly fitted or top-dose-only effect, or another doubt; inactive = no such curve, though single readings can be large; an effect the other way counts as inactive or inconclusive.

For N#CC1C(=O)c2ccccc2C1c1ccccc1 (stereo not given) the results were gsp ag 17.1%, CCT chaperon mod -2.5, gsp antag 14.8% and RXFP1 antagonist -92.0*.
COc1ccc(CCC(=O)NCc2ccc3c(c2)CCN3C(=O)c2cccc(C)c2)cc1 was read as RXFP1 agonist 1.1% and RXFP1 antagonist -96.1*.
Screening COc1cc(CNCc2cccc3ccccc23)cc(OC)c1 returned gsp ag -13.3%, CCT chaperon mod -0.3, gsp antag 50.1µM*, Mm-Cpn inhibitor -1.2%, RXFP1 agonist 3.9% and RXFP1 antagonist 1.0.
O=C(COC(=O)c1ccc(Br)cc1)Nc1cccnc1Cl was read as gsp ag 8.4%, CCT chaperon mod 0.3, gsp antag 0.5%, Mm-Cpn inhibitor 1.4%, RXFP1 agonist 1.4% and RXFP1 antagonist 7.4.
For C/C(=N\NC(=O)c1c(C)nc2ccccn12)c1ccc(N2CCOCC2)cc1 the results were gsp ag inconclusive, CCT chaperon mod -1.6, gsp antag 7.9%, Mm-Cpn inhibitor -1.1%, RXFP1 agonist 14.1µM* and RXFP1 antagonist 4.9.
Screening CC(C)Oc1ccc(C(=O)NC2CCCCC2)cc1 returned gsp ag -4.8%, CCT chaperon mod -0.7, gsp antag -1.1%, Mm-Cpn inhibitor 2.4%, RXFP1 agonist 0.1% and RXFP1 antagonist -7.5.
Cc1cc(CCCOc2c(C)cc(-c3noc(C(F)(F)F)n3)cc2C)on1 was read as RXFP1 antagonist -28.8.
Screening Cc1cccc(NC(=O)CNC(=O)c2cc(C3CC3)nn2-c2ccccc2)c1C returned gsp ag 9.9%, CCT chaperon mod -4.8, gsp antag -17.4%, Mm-Cpn inhibitor 1.1%, RXFP1 agonist 2.0% and RXFP1 antagonist -14.8.
`C/C(=N\N=C1/SC(CC(=O)O)C(=O)N1c1ccccc1)c1ccc(C)cc1` (stereo not given) gave gsp ag -25.6%, CCT chaperon mod -3.1, gsp antag 25.1µM*, Mm-Cpn inhibitor inconclusive, RXFP1 agonist -2.8% and RXFP1 antagonist 1.4.
For O=C(COC(=O)/C=C/c1ccc(OC(F)F)cc1)NC1CCCC1 the results were gsp ag 2.5%, CCT chaperon mod -117.1*, gsp antag 6.1%, Mm-Cpn inhibitor -0.6%, RXFP1 agonist -1.8% and RXFP1 antagonist 3.5.
CCOc1cc(/C=C(\C#N)C(=O)Nc2cccc(C(=O)O)c2)cc(Br)c1OC(=O)c1ccc(OC)cc1 was read as gsp ag 9.8%, CCT chaperon mod 0.2, gsp antag -11.7%, Mm-Cpn inhibitor 0.2%, RXFP1 agonist -2.9% and RXFP1 antagonist -89.1*.
CC1(C)CC(=O)C2=C(C1)NC1=C(C(=O)c3ccccc31)C2c1cc([N+](=O)[O-])ccc1O (stereo not given) was read as gsp ag 14.1µM*, CCT chaperon mod -7.1, gsp antag -11.6%, Mm-Cpn inhibitor -2.4%, RXFP1 agonist inconclusive and RXFP1 antagonist 23.0.
`O=C(NCc1ccccc1)C(=O)Nc1c2c(nn1-c1ccc(F)cc1)CSC2` gave RXFP1 agonist -0.2% and RXFP1 antagonist -78.7*.
Screening O=C(O)c1ccccc1NCCc1ccccc1 returned RXFP1 antagonist -30.0.
Screening CCC(CC)C(=O)N1c2ccccc2C(C)(c2ccccc2)CC1(C)C (stereo not given) returned RXFP1 agonist 0.1%.
For CCOc1ccc(/C=C(\C#N)C(=O)c2c(C)[nH]c3ccccc23)cc1OC the results were gsp ag 4.7%[15.4 µM], CCT chaperon mod -0.6, gsp antag inconclusive, Mm-Cpn inhibitor 1.6%, RXFP1 agonist 2.1% and RXFP1 antagonist -62.6*.
O=C(Nc1ccc(C(=O)c2ccccc2)cc1)c1ccccc1 was read as gsp ag -0.2%[15.4 µM], CCT chaperon mod 2.8, gsp antag 39.8µM*, Mm-Cpn inhibitor -4.0%, RXFP1 agonist 3.7% and RXFP1 antagonist -31.2.
For CC1CCCC(C)N1C(=O)CSCc1ccc(Cl)cc1 (stereo not given) the results were gsp ag -43.0%, CCT chaperon mod -2.9, gsp antag 35.5µM*, Mm-Cpn inhibitor -2.5%, RXFP1 agonist -0.2% and RXFP1 antagonist 39.1.
For O=C(NCc1nnc2c(C(F)(F)F)cc(Cl)cn12)c1ccc(Br)o1 the results were gsp ag 12.6µM*, CCT chaperon mod 0.1, gsp antag 14.5%, Mm-Cpn inhibitor 2.8%, RXFP1 agonist inconclusive and RXFP1 antagonist 20.1.
Screening Cc1ccc(CNC(=O)CCCn2nc(C)n3ccnc3c2=O)cc1 returned gsp ag inconclusive, CCT chaperon mod 1.8, gsp antag 4.2%, Mm-Cpn inhibitor -0.7%, RXFP1 agonist 15.8µM* and RXFP1 antagonist 21.1.
CCOc1cccc(/C=N/NC(=O)c2cc(-c3cccn3C)n[nH]2)c1O was read as gsp ag 1.5%[15.4 µM], CCT chaperon mod 0.5, gsp antag inconclusive, Mm-Cpn inhibitor 0.4%, RXFP1 agonist -3.0% and RXFP1 antagonist -76.9*.
For CCc1ccc(CNC(=O)c2cc(-c3ccc(Br)s3)nc3ccccc23)cc1 the results were RXFP1 agonist inconclusive and RXFP1 antagonist -9.6.
CCn1c(Oc2cccc(Br)c2)nc2c1c(=O)n(C)c(=O)n2C was read as gsp ag 10.9%, CCT chaperon mod -44.2*, gsp antag -22.6%, Mm-Cpn inhibitor 0.7%, RXFP1 agonist 0.8% and RXFP1 antagonist 3.4.
COC(=O)c1cc2occc2n1Cc1ccc(F)cc1Cl was read as RXFP1 agonist 1.8% and RXFP1 antagonist -30.1.
CCN1CCN(c2ccc(S(=O)(=O)N3CCCCC3)cc2NC(=O)COc2ccccc2)CC1 was read as gsp ag -5.1%[15.4 µM], CCT chaperon mod -3.3, gsp antag -2.9%, Mm-Cpn inhibitor 0.4%, RXFP1 agonist 2.4% and RXFP1 antagonist -12.5.
Screening CCCOC(=O)c1c(NC(=O)C2c3ccccc3Oc3ccccc32)sc2c1CCCC2 returned RXFP1 agonist -1.5% and RXFP1 antagonist -5.9.
Cn1c(CNC(=O)CSc2n[nH]c(-c3ccccc3Cl)n2)nc2ccccc21 was read as RXFP1 agonist 2.9% and RXFP1 antagonist -17.6.
COc1ccc(S(=O)(=O)Nc2ccc3c(c2)sc(=O)n3C)cc1Cl was read as RXFP1 agonist 0.5% and RXFP1 antagonist 2.1.
